Screen size: about 310,000 compounds; about 14,000 (4.5%) showed an effect of 50% or more. The effect is printed as a negative number. This is one part of a sample in which strong results are shown more often than they occur.
The compounds below were run against human ether-à-go-go-related gene (hERG) potassium channel (human, UniProt Q12809) (assay: primary screen, population patch clamp on CHO cells stably expressing hERG; higher = less effect of the substance).
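Note: peak tail current of the secondary pulse compared with the same well before compound.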

human ether-à-go-go-related gene (hERG) potassium channel, sequence (Q12809 whole entry, looked up): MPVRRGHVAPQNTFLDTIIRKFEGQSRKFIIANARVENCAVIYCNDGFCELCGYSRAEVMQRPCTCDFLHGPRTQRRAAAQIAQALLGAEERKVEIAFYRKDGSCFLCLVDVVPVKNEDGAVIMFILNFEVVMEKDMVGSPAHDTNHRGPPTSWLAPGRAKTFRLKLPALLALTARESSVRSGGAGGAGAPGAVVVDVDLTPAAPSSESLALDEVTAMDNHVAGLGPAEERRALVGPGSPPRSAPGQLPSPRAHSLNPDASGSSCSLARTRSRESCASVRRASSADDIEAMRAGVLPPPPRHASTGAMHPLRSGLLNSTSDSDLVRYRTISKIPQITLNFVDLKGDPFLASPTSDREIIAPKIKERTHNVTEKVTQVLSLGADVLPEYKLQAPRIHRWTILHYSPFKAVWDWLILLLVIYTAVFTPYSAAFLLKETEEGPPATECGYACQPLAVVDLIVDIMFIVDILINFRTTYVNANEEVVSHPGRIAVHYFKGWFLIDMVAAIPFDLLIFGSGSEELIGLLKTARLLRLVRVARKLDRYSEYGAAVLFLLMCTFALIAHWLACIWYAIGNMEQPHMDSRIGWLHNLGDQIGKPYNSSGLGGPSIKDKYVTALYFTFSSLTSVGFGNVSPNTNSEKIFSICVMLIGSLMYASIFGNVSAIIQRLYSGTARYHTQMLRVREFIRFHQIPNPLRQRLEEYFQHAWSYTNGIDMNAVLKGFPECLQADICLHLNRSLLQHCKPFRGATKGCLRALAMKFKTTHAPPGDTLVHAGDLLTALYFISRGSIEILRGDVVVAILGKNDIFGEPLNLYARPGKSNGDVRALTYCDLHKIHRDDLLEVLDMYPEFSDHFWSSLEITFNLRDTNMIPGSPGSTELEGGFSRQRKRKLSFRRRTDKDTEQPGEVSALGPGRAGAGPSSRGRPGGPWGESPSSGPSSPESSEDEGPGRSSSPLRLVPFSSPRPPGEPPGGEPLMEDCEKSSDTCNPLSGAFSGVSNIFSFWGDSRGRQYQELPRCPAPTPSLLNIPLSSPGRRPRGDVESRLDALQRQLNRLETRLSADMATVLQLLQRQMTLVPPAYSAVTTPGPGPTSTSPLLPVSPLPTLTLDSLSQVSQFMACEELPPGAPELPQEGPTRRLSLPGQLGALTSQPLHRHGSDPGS

Going from `COc1cc(OC)c2ccc(=O)oc2c1C(CC(=O)N1CCCC1)c1ccc(N(C)C)cc1` (stereo not shown) to `COc1cccc(C(C(=O)NC2CCCC2)N(C(=O)c2ccco2)c2ccc(-n3cnnn3)c(C)c2)c1OC` (stereo not shown), the “hERG current change (%, negative = inhibition) at 10uM” value falls from 10.2% to 8.33%.

Compared with `COc1cc(Cl)ccc1OCc1cc(C(=O)N2C[C@]3(C)C[C@H]2CC(C)(C)C3)no1`, `C/C=C/c1ccc(OCC(=O)Nc2ccc(C(N)=O)cc2)c(OC)c1` is higher in “hERG current change (%, negative = inhibition) at 10uM” value: -8.91% for the first, 7.23% for the second.

First: CC12CCC(CC1=O)C2(C)C (stereo not shown)
Second: Cc1cc(C)nc(NC2=NCC(=O)N2c2ccccc2Br)n1
The “hERG current change (%, negative = inhibition) at 10uM” value of the first is lower: 8.29% for the first, 8.96% for the second.

First: CCCCCCCCCCOC(=O)Cn1c(COc2ccc(OC)cc2)[n+](C)c2ccccc21.[Cl-]
Second: CCCCCCCCCCOC(=O)Cn1c(COc2cccc(C)c2)[n+](C)c2ccccc21.[Cl-]
The “hERG current change (%, negative = inhibition) at 10uM” value of the first is lower: -83.3% for the first, -76% for the second.

Compared with `Cc1cccc(OCCCCn2c(CO)nc3ccccc32)c1`, `COc1ccc(OCCCCn2c(CO)nc3ccccc32)cc1` is lower in “hERG current change (%, negative = inhibition) at 10uM” value: -5.5% for the first, -24.5% for the second.

Going from `CCCCOC(=O)Cn1c2ccc(OC)cc2c2nc3ccccc3nc21` to `CCCCCOC(=O)Cn1c(=O)oc2ccc(C)cc21`, the “hERG current change (%, negative = inhibition) at 10uM” value falls from -6.29% to -10.6%.

Going from `CN(C)C(=O)C(Sc1ccc(S(=O)(=O)N2CCCC2)cn1)c1ccccc1` (stereo not shown) to `CS(=O)(=O)Nc1ccc(C(=O)Nc2ccc(S(=O)(=O)N3CCCC3)cc2)cc1`, the “hERG current change (%, negative = inhibition) at 10uM” value falls from -13.4% to -13.7%.

First: COc1ccccc1P(=O)(c1ccccc1)c1ccccc1
Second: OC(CNCCC(c1ccccc1)c1ccccc1)COc1ccccc1 (stereo not shown)
The “hERG current change (%, negative = inhibition) at 10uM” value of the first is higher: 15.1% for the first, -71.4% for the second.

Going from `COc1cccc(/C=C/C(=O)NCCc2ccc(OC)c(OC)c2)c1` to `COc1cc(C(=O)NCc2nnc(SCC(=O)NCc3ccccc3)o2)cc(OC)c1OC`, the “hERG current change (%, negative = inhibition) at 10uM” value rises from -16.3% to 17.6%.

First: N#CCC(=O)Nc1ccc(C(=O)OCC(=O)c2ccc3c(c2)OCCO3)cc1
Second: CC(=O)Nc1ccc(S(=O)(=O)N2CCCC2C(=O)Nc2ccc(F)cc2)cc1 (stereo not shown)
The “hERG current change (%, negative = inhibition) at 10uM” value of the first is lower: 10.5% for the first, 11.2% for the second.

Going from `OC(CCc1ccncc1)COc1ccccc1` (stereo not shown) to `CC(CCc1ccccc1)NCC(O)COc1ccccc1` (stereo not shown), the “hERG current change (%, negative = inhibition) at 10uM” value falls from 3.52% to -73.4%.

Going from `OC(CNCCc1ccccc1)COc1ccc(OCC(O)CNCCc2ccccc2)cc1` (stereo not shown) to `OC(CNCc1ccccc1)COc1ccccc1` (stereo not shown), the “hERG current change (%, negative = inhibition) at 10uM” value falls from 1.24% to -11.9%.

Compared with `CNCC(O)COc1ccccc1` (stereo not shown), `COCCn1c(Cc2ccccc2)nnc1SCC(=O)N(C)C` is higher in “hERG current change (%, negative = inhibition) at 10uM” value: -5.69% for the first, 14.3% for the second.

First: CCc1cc(C(=O)N2CCN(c3ccccn3)CC2)sc1C
Second: CC1CC(C)CN(CCCNC(=O)c2c(O)nc3ccccn3c2=O)C1 (stereo not shown)
The “hERG current change (%, negative = inhibition) at 10uM” value of the first is lower: -3.12% for the first, 6.75% for the second.

Compared with `O=C(CCS(=O)CCC(=O)NCc1ccccc1)NCc1ccccc1`, `COCCn1c(Cc2ccccc2)nnc1SCC(=O)Nc1ccccc1` is lower in “hERG current change (%, negative = inhibition) at 10uM” value: 17.7% for the first, 5.83% for the second.

Compared with `Cc1nnc(NC(=O)c2cccc(F)c2)s1`, `Cc1nc(NC(=O)c2ccccc2)sc1-c1csc(NCCc2ccccc2)n1` is higher in “hERG current change (%, negative = inhibition) at 10uM” value: 4.08% for the first, 12% for the second.

Going from `COC(=O)CN1C(c2ccccc2)=Nc2ccc(Cl)cc2C1c1ccccc1` (stereo not shown) to `COC(=O)CN1C(c2cccc(Cl)c2)=Nc2ccc(Cl)cc2C1c1ccccc1` (stereo not shown), the “hERG current change (%, negative = inhibition) at 10uM” value rises from -66.4% to 1.61%.

Compared with `NNC(=O)CN1C(c2ccc(Cl)cc2)=Nc2ccc(Br)cc2C1c1ccccc1` (stereo not shown), `NNC(=O)CN1C(c2ccc(Br)cc2)=Nc2ccc(Br)cc2C1c1ccccc1` (stereo not shown) is higher in “hERG current change (%, negative = inhibition) at 10uM” value: -53.3% for the first, -30.8% for the second.

Going from `NNC(=O)CN1C(c2ccccc2)=Nc2ccc(Br)cc2C1c1ccccc1` (stereo not shown) to `COC(=O)CN1C(c2ccc(Cl)cc2)=Nc2ccc(Cl)cc2C1c1ccccc1` (stereo not shown), the “hERG current change (%, negative = inhibition) at 10uM” value rises from -20% to -17.7%.

Going from `CC/C(=N\NC(=O)c1ccc(-c2ccccc2)cc1)C12CC3CC(CC(C3)C1)C2` to `COC(=O)[C@@]1(Cc2ccc(F)cc2)[C@H]2c3cc(C(=O)N4CCCC4)n(CCc4ccccn4)c3C[C@H]2CN1C(=O)c1ccccc1`, the “hERG current change (%, negative = inhibition) at 10uM” value falls from 0.121% to -64.1%.

Compared with `COc1nc(NC2CCCCC2)nc(N2CCCCCC2)n1`, `COC(=O)[C@@]1(Cc2ccc(F)cc2)[C@H]2c3cc(C(=O)N4CCCC4)n(CCc4c[nH]c5ccc(OC)cc45)c3C[C@H]2CN1C(=O)c1ccccc1` is lower in “hERG current change (%, negative = inhibition) at 10uM” value: 4.84% for the first, 3.92% for the second.

Going from `O=C(c1ccc(Cl)cc1)N1CCCOC1` to `O=C(O)c1ccc(N2C(=O)c3cccc(Oc4ccc(Cl)cc4)c3C2=O)cc1`, the “hERG current change (%, negative = inhibition) at 10uM” value falls from 15.2% to -80.7%.

First: CN(C)C(CNC(=O)CCCN1C(=O)c2cccc3cccc(c23)C1=O)c1ccccc1 (stereo not shown)
Second: O=C(O)c1cccc(N2C(=O)c3cccc(Oc4ccc(Cl)cc4)c3C2=O)c1
The “hERG current change (%, negative = inhibition) at 10uM” value of the first is lower: -46.2% for the first, 16.2% for the second.

Compared with `COC(=O)[C@@]1(Cc2ccc(F)cc2)[C@H]2c3cc(C(=O)N(C)C)n(Cc4ccc(OC)c(OC)c4)c3C[C@H]2CN1C(=O)c1ccccc1`, `COC(=O)[C@@]1(Cc2ccc(F)cc2)[C@H]2c3cc(C(=O)N(C)C)n(CCc4ccc(OC)c(Br)c4)c3C[C@H]2CN1C(=O)c1ccccc1` is higher in “hERG current change (%, negative = inhibition) at 10uM” value: -42.6% for the first, -2.99% for the second.

Going from `COC(=O)[C@@]1(Cc2ccc(F)cc2)[C@H]2c3cc(C(=O)N(C)C)n(Cc4ccccn4)c3C[C@H]2CN1C(=O)c1ccccc1` to `COC(=O)[C@@]1(Cc2ccc(F)cc2)[C@H]2c3cc(C(=O)N(C)C)n(CCc4ccccn4)c3C[C@H]2CN1C(=O)c1ccccc1`, the “hERG current change (%, negative = inhibition) at 10uM” value falls from -53.4% to -64.8%.

Going from `COC(=O)[C@@]1(Cc2ccc(F)cc2)[C@H]2c3cc(C(=O)N4CCCC4)n(CCc4ccc(O)c(O)c4)c3C[C@H]2CN1C(=O)c1ccccc1` to `COC(=O)[C@@]1(Cc2ccc(F)cc2)[C@H]2c3cc(C(=O)N(C)C)n(Cc4ccccc4)c3C[C@H]2CN1C(=O)c1ccccc1`, the “hERG current change (%, negative = inhibition) at 10uM” value rises from -15.5% to -13.3%.

First: COC(=O)[C@@]1(Cc2ccc(F)cc2)[C@H]2c3cc(C(=O)N(C)C)n(CCSCCO)c3C[C@H]2CN1C(=O)c1ccccc1
Second: COc1ccc(CC(=O)NCc2nnc(SCC(=O)c3ccc(OC)cc3)n2C)cc1
The “hERG current change (%, negative = inhibition) at 10uM” value of the first is lower: -34.4% for the first, -3.61% for the second.

First: CCOC(=O)CNC(=O)c1cnn2cccnc12
Second: COC(=O)c1nc2ccccn2c1F
The “hERG current change (%, negative = inhibition) at 10uM” value of the first is lower: 2.78% for the first, 13.2% for the second.

First: NC(=O)c1c(-c2cccs2)csc1N
Second: COC(=O)c1scc(C)c1NC(=O)Nc1ccccc1
The “hERG current change (%, negative = inhibition) at 10uM” value of the first is higher: 3.94% for the first, 3.91% for the second.

Going from `Cc1ccc(S(=O)(=O)NC2OC(=O)C(Cl)=C2Cl)cc1` (stereo not shown) to `Cc1cccc(N2C(=O)c3cccc(Oc4ccc(Cl)cc4)c3C2=O)c1`, the “hERG current change (%, negative = inhibition) at 10uM” value rises from -3.55% to 4.76%.

Going from `Cc1c(C(=O)N(C)CCCCN2CCOCC2)oc2c(F)cccc12` to `COc1ccc(CC(=O)NCc2nnc(SCc3ccc(C)cc3)n2C)cc1`, the “hERG current change (%, negative = inhibition) at 10uM” value rises from 4.14% to 5.49%.

Going from `CCCCC(=O)NC(=S)Nc1cc(C(=O)O)ccc1Cl` to `CC(=O)NC(=S)Nc1cc(C(=O)O)ccc1Cl`, the “hERG current change (%, negative = inhibition) at 10uM” value falls from 11.2% to -64.9%.

Going from `CC(C)(C)C(=O)NC(=S)Nc1cc(C(=O)O)ccc1Cl` to `CNC(=O)Nc1cc(C(F)(F)F)cc(C(F)(F)F)c1`, the “hERG current change (%, negative = inhibition) at 10uM” value rises from 4.5% to 14.3%.

Compared with `Cc1sc2ncnc(Oc3ccc(-n4ccnc4)cc3)c2c1C`, `Cc1ccc2cccc(Oc3ncnc4sc(C)c(C)c34)c2n1` is higher in “hERG current change (%, negative = inhibition) at 10uM” value: -68.4% for the first, 15.3% for the second.

Compared with `Cc1sc2ncnc(N)c2c1C`, `CCOc1ccc(N/C(N)=N/c2nc(CSc3nnc(C)s3)cc(=O)[nH]2)cc1` is higher in “hERG current change (%, negative = inhibition) at 10uM” value: 4.12% for the first, 12.5% for the second.

Going from `COc1ccc(C2C(C#N)=C(N)Oc3c2c(C)nn3-c2ccccc2)cc1Cn1nc(C)c([N+](=O)[O-])c1C` (stereo not shown) to `Cc1nn(-c2ccccc2)c(Cl)c1/C=N/NC(=O)c1ccccc1F`, the “hERG current change (%, negative = inhibition) at 10uM” value rises from -4.96% to 14.6%.

Going from `CC[n+]1ccc(/C=C/c2c[nH]c3ccccc23)cc1.[Cl-]` to `COCCn1c(Cc2ccccc2)nnc1SCc1ccc([N+](=O)[O-])cc1`, the “hERG current change (%, negative = inhibition) at 10uM” value falls from -6.54% to -55%.

First: Cc1cc(/C=C(/C#N)C(=O)O)c(C)n1CCC(C)C
Second: COc1ccc(CC(=O)NCc2nnc(SCc3ccc([N+](=O)[O-])cc3)n2C)cc1
The “hERG current change (%, negative = inhibition) at 10uM” value of the first is higher: 4.68% for the first, -63.6% for the second.

Going from `COc1ccc(-n2c(Cc3ccccc3)nnc2SCC(=O)N2CCCc3ccccc32)cc1` to `COc1ccc(-n2c(Cc3cccn3C)nnc2SCC(=O)N2CCCc3ccccc32)cc1`, the “hERG current change (%, negative = inhibition) at 10uM” value rises from -53.9% to -13.9%.

Going from `COc1ccc(-n2c(SCc3ccc([N+](=O)[O-])cc3)nnc2-c2ccccc2)cc1` to `COc1ccc(-n2c(Cc3ccccc3)nnc2SCc2ccc([N+](=O)[O-])cc2)cc1`, the “hERG current change (%, negative = inhibition) at 10uM” value falls from -24.4% to -68.4%.

First: O=[N+]([O-])c1ccc(CSc2nnc(Cc3ccccc3)n2-c2ccc(F)cc2)cc1
Second: COc1ccc(OCc2nnc(SCC(=O)N3CCCc4ccccc43)n2-c2ccc(C)cc2)cc1
The “hERG current change (%, negative = inhibition) at 10uM” value of the first is lower: -48.7% for the first, -3.12% for the second.

— article PMC4336329 (PLoS ONE, 2015)
